# Molecular target: PROP1 (Homo sapiens, UniProt O75360 56-141, R99H)
# Test: PBM; 200 nM protein, PBS
# Conditions: dsDNA, one strand shown
# Chain of PROP1 (Homo sapiens, UniProt O75360 56-141, R99H) (O75360 56-141 R99H): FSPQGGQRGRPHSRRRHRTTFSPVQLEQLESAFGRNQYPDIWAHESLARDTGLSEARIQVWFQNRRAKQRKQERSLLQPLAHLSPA
row,Sequence,binding signal
1,CACCGGGG,"6.87 upbm affinity estimate (log intensity, higher = more binding, comparable within an allelic series)"
2,CCAGGGCG,"6.55 upbm affinity estimate (log intensity, higher = more binding, comparable within an allelic series)"
3,CCTTTCCC,"6.87 upbm affinity estimate (log intensity, higher = more binding, comparable within an allelic series)"

# Molecular target: VAX1 (Homo sapiens, UniProt Q5SQQ9 86-172)
# Test: PBM; 200 nM protein, PBS
# Conditions: dsDNA, one strand shown
# Chain of VAX1 (Homo sapiens, UniProt Q5SQQ9 86-172) (Q5SQQ9 86-172): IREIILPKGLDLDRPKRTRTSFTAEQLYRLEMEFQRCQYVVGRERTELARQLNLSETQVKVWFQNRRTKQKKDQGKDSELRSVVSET
row,Sequence,binding signal
1,CCAATCAC,"8.98 upbm affinity estimate (log intensity, higher = more binding, comparable within an allelic series)"
2,CCGGATGC,"6.72 upbm affinity estimate (log intensity, higher = more binding, comparable within an allelic series)"
3,CCGAGGGA,"7.35 upbm affinity estimate (log intensity, higher = more binding, comparable within an allelic series)"

# Molecular target: PROP1 (Homo sapiens, UniProt O75360 56-141, F88S)
# Test: PBM; 200 nM protein, PBS
# Conditions: dsDNA, one strand shown
# Chain of PROP1 (Homo sapiens, UniProt O75360 56-141, F88S) (O75360 56-141 F88S): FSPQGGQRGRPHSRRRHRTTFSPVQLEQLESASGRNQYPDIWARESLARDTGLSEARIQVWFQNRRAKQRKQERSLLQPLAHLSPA
row,Sequence,binding signal
1,CACCGGGG,"6.47 upbm affinity estimate (log intensity, higher = more binding, comparable within an allelic series)"
2,CCAGGGCG,"6.42 upbm affinity estimate (log intensity, higher = more binding, comparable within an allelic series)"
3,CCTTTCCC,"6.77 upbm affinity estimate (log intensity, higher = more binding, comparable within an allelic series)"

# Molecular target: NKX3-2 (Homo sapiens, UniProt P78367 192-278, P234S)
# Test: PBM; 200 nM protein, PBS
# Conditions: dsDNA, one strand shown
# Chain of NKX3-2 (Homo sapiens, UniProt P78367 192-278, P234S) (P78367 192-278 P234S): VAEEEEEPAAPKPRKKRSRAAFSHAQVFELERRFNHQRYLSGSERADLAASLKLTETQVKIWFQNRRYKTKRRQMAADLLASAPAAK
row,Sequence,binding signal
1,ATTACCTA,"11.2 upbm affinity estimate (log intensity, higher = more binding, comparable within an allelic series)"
2,CCAGGGCG,"10.3 upbm affinity estimate (log intensity, higher = more binding, comparable within an allelic series)"
3,CGGGCGTC,"10.6 upbm affinity estimate (log intensity, higher = more binding, comparable within an allelic series)"

# Molecular target: VAX1 (Homo sapiens, UniProt Q5SQQ9 86-172, K157R)
# Test: PBM; 200 nM protein, PBS
# Conditions: dsDNA, one strand shown
# Chain of VAX1 (Homo sapiens, UniProt Q5SQQ9 86-172, K157R) (Q5SQQ9 86-172 K157R): as the sequence (Q5SQQ9 86-172) above, with K72R counted along it
row,Sequence,binding signal
1,CCAATCAC,"8.89 upbm affinity estimate (log intensity, higher = more binding, comparable within an allelic series)"
2,CCGGATGC,"6.77 upbm affinity estimate (log intensity, higher = more binding, comparable within an allelic series)"
3,CCGAGGGA,"7.35 upbm affinity estimate (log intensity, higher = more binding, comparable within an allelic series)"

# Molecular target: NKX3-2 (Homo sapiens, UniProt P78367 192-278)
# Test: PBM; 200 nM protein, PBS
# Conditions: dsDNA, one strand shown
# Chain of NKX3-2 (Homo sapiens, UniProt P78367 192-278) (P78367 192-278): as the sequence (P78367 192-278 P234S) above, with S43P counted along it
row,Sequence,binding signal
1,ATTACCTA,"11.2 upbm affinity estimate (log intensity, higher = more binding, comparable within an allelic series)"
2,CCAGGGCG,"10.2 upbm affinity estimate (log intensity, higher = more binding, comparable within an allelic series)"
3,CGGGCGTC,"10.5 upbm affinity estimate (log intensity, higher = more binding, comparable within an allelic series)"

# From PMC11006913
